Screening data: PubChem BioAssay, National Center for Advancing Translational Sciences (NCATS)
This is a sample that favours compounds with a hit; in the whole collection about 12% have one here.
BAZ2B block: inhibitors of human BAZ2B bromodomain; Q9UIF8; AlphaScreen BAZ2B-H3K14Ac peptide displacement; Potency, µM (top dose mostly 114 µM), usual class: inhibitors; hit rate 4.4% among 360,000; AID 504333; further: nearly all actives have a fitted effect of over 60% in size
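Multi-concentration screen (max 110 uM) measuring displacement of acetylated histone H3 peptide from BAZ2B by AlphaScreen, using 50 nM protein, 50 nM peptide and 10 ug/mL streptavidin donor plus Ni-chelate acceptor beads.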
JMJD2A Tudor: blocks the human JMJD2A Tudor domain. O75164. AID 504339. AlphaScreen JMJD2A-Tudor / H3K4me3 peptide binding. Potency, µM (series often up to 114 µM), hits mostly inhibitors. hit rate 4.4% among 390,000; further: nearly all actives have a fitted effect of over 50% in size
G9a block: G9a (human) methyltransferase inhibition | hit rate 8.8% among 350,000 | AID 504332 | Potency, µM (titrated, usually from 102 µM), most hits filed as inhibitors | G9a H3K9 monomethylation, AlphaScreen, 2 h; further: nearly all actives have a fitted effect of over 75% in size
Target sequence (Q96KQ7 913-1193 limits assumed): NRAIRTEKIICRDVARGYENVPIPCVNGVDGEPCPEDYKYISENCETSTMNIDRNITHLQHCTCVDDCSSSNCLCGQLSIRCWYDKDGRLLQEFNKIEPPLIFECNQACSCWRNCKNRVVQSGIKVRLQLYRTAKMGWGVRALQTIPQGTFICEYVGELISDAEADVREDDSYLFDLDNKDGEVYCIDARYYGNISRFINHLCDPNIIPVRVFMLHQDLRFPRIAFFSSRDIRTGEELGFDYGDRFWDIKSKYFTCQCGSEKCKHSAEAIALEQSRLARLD
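Methyltransferase reactions run at room temperature for 2 h (20 nM enzyme, 500 nM biotin-H3K9 peptide, 20 uM SAM) after a 15 min compound preincubation; product detected by AlphaScreen beads and anti-H3K9me1 antibody.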
HP1b binding inh: HP1-beta chromodomain-methylated histone interaction inhibition; AID 540317; hit rate 0.56% among 390,000; P83916; Potency, µM (highest dose often 114 µM), usual class: inhibitors; AlphaScreen HP1-beta / biotin-H3K9me3 peptide binding; further: nearly all actives have a fitted effect of over 70% in size
Target sequence (P83916 whole entry, looked up): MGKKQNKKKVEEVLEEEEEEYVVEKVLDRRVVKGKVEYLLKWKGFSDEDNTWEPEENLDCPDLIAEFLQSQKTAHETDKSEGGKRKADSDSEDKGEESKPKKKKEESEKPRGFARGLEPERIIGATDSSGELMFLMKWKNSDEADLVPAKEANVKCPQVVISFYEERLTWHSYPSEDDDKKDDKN
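HP1-beta protein (50 nM final) preincubated 30 min at room temperature with biotinylated H3(1-18)K9me3 peptide (50 nM) in PBS pH 7.4, 0.01% Tween-20, then compound added for 30 min. AlphaScreen streptavidin donor/nickel chelate acceptor beads (10 ug/mL final), 30 min dark, luminescence read.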
PLK1 PBD block: inhibitors of human PLK1 polo-box domain binding | Plk1 PBD binding of FITC phosphopeptide, fluorescence polarization | Potency, µM, actives largely listed as inhibitors | hit rate 2.8% among 360,000; further: series mostly up to about 57 µM; nearly all actives have a fitted effect of over 65% in size
PI5P4K alpha inh: PI5P4K alpha (human) kinase inhibition; hit rate 1.2% among 330,000; P48426; max response, %; PI5P4Kalpha enzyme, ADP-Glo luminescence, 60 min; hits give low values; AID 652105; active means max response of -50% or lower; inconclusive means between -30% and -50%; inactive means -30% or higher; further: value at the top dose of about 77 µM
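ADP-Glo luminescence end-point read after a 60 min room-temperature kinase reaction of PI5P4Kalpha plus substrate, initiated with ATP at 5 microM final. Buffer: 0.038 M HEPES pH 7.4, EGTA, 0.1% CHAPS, 5% DMSO.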
Hits are given with their value; 0 = inactive; ? = inconclusive; - = no result shown; [ ] = remark or other dose. Unless noted, the call rests on the fitted dose curve; in most records, active means well fitted curve in the direction sought with a large enough effect; inconclusive means small, poorly fitted or top-dose-only effect, or another doubt; inactive means no such curve, though single readings can be large; an effect the other way counts as inactive or inconclusive.

SMILES	BAZ2B block	JMJD2A Tudor	G9a block	HP1b binding inh	PLK1 PBD block	PI5P4K alpha inh
O=C(CSc1nnc2ccc(-c3ccco3)nn12)Nc1ccccc1F	?	0	14µM	0	0	0
Cn1c(SCC(=O)Nc2ccc(C(=O)O)cc2)nc2scc(-c3ccccc3Cl)c2c1=O	-	0	-	0	0	-70.7
O=C(c1ccccc1)c1ccccc1	0	0	0[12.7 µM]	0	0	0
Fc1ccc(-c2noc3ncnc(Nc4ccc(F)cc4F)c23)cc1	0	0	0	0	-	-
CC(=O)N(c1ccccc1C)C1CCCC1	0	0	0	0	0	0
COc1cccc(NC(=O)NC2(C(F)(F)F)Oc3ccccc3O2)c1	0	71µM	3.5µM	0	0	0
COc1ccc(Cl)cc1NS(=O)(=O)N1CCOCC1	0	0	0	0	0	0
CCOC(=O)C1=C(N)N2C(=O)CSC2=C(C(=O)OC)C1	?	0	50µM	0	0	0
C=CCNCC#CCOc1ccc(OC)cc1	?	6.3µM	10µM	?	0	0
O=C1NC(=S)SC1=Cc1cc(Br)ccc1O	-	20µM	-	?	26.7µM	-76.7
CC(NC(=O)C12CC3CC(CC(C3)C1)C2)C(=O)N/N=C/C1=C(N2CCOCC2)C(=C\c2ccccc2)/CC1 (centres undefined)	0	0	0	0	0	0
COC(=O)c1c(NC(=O)CN(C)CC(=O)Nc2ccc(C)cc2)sc2c1CCC(C)C2 (centres undefined)	0	0	0	0	0	0
COc1ccc(/C=C2\N=C(C)OC2=O)cc1OC(C)=O	0	0	28.2µM	0	0	0
COc1ccccc1NC(=O)c1ccc2nsnc2c1	0	12.6µM	0	0	0	0
COc1cc(C(c2oc(CO)cc(=O)c2O)c2oc(CO)cc(=O)c2O)cc(OC)c1OC	50.1µM	?	11.2µM	0	0	0
CC1=CN2C(c3cccc([N+](=O)[O-])c3)=NON(c3ccc(C)cn3)C2C=C1 (centres undefined)	-	-	-	-	0	0
O=C(COC(=O)COc1ccc(Cl)cc1)Nc1ccc2c(c1)OCCO2	0	0	0[12.7 µM]	0	0	0
Cc1cc(C)n2c(Nc3ccc4c(c3)OCCO4)c(-c3ccccn3)nc2n1	-	-	-	-	0	0
COc1ccc2[nH]c3c(c2c1)CCNC3c1ccc([N+](=O)[O-])o1 (centres undefined)	?	50µM	32µM	0	?	?
N[C@H](C(=O)O)[C@@H]1[C@@H](C(=O)O)C1(F)F	-	-	0	-	-	-
Cc1ccc(S(=O)(=O)/N=C2/C=C(Sc3ncn[nH]3)C(=O)c3ccccc32)cc1	44.7µM	2.82µM	0.562µM	8.91µM	0.752µM	-99.9
Cc1cnc(CNc2cc(-c3ccccc3CN(C)C)ncn2)cn1	-	-	0[0.501 µM]	-	-	-
Cc1c(Cc2ccccc2)c(=O)oc2c(O)c(O)ccc12	40µM	45µM	4µM	?	0	0
CCOC(=O)c1c(NC(=O)C(Sc2ccccc2)c2ccccc2)sc(C(N)=O)c1C (centres undefined)	0	0	7.94µM	0	?	0
COc1cccc2c1Oc1ncccc1N(C(=O)CCC(=O)NCc1cccc(C)c1)C2	0	?	0	0	0	0
COCCn1c(=O)c(-c2ccc(Cl)cc2)nc2cnc(N3CCOCC3)nc21	-	-	0[0.501 µM]	-	-	-
CCCCN(CCCNC(=O)C1CCN(S(=O)(=O)CC)CC1)c1ccccc1	0	0	7.1µM	0	0	-
Cc1ccc(Cn2c(O)c(N=NC(=S)Nc3ccccc3F)c3cc(S(=O)(=O)N4CCOCC4)ccc32)cc1	0	0	?	0	0	0
O=C(Nc1ccc(Oc2ccccc2)cc1)c1ccc(F)c(S(=O)(=O)N2CCN(c3ccccc3F)CC2)c1	0	0	0	0	-	-
